# Sampled rows, rich in hits. Any-hit rate of the full collection: about 10%.
# GPT2 inh = Primary qHTS assay for inhibitors of Glutamate pyruvate transaminase 2 (GPT2); Recombinant GPT2, coupled pyruvate oxidase/HRP Amplex Red fluorescence; actives 0.25% (n = 100,000); Potency, µM (series often up to 57.7 µM), without a hit: top-dose activity change, negative = inhibition, actives largely listed as inhibitors; note: % is set by controls: 0 for no effect and ±100 for the full control effect; nearly all actives have a fitted effect of over 60% in size
#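 Inhibition is scored from Amplex Red fluorescence generated when pyruvate oxidase and HRP act on pyruvate released by GPT2. Reactions contain 10ng/uL enzyme, 250uM a-KG and 2mM L-alanine and run 30 min at room temperature.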
# HEK293 tox = Cytotoxic Profiling in HEK 293 Cell Line of Diverse Libraries Using Quantitative High-Throughput Screening. HEK 293 viability, ATP luminescence (CellTiter-Glo), 48-72 h. Potency, µM (titrated, usually from 115 µM), inactives show at the highest dose activity change, negative = cytotoxicity, usual class: inhibitors. actives 6.6% (n = 94,000); note: % is set by controls: 0 for no effect and ±100 for the full control effect; nearly all actives have a fitted effect of over 60% in size
#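 Pintool-delivered compounds were incubated with HEK 293 cells (250 cells/well) at 37 degree Celsius for 48 or 72 hr. ATP-dependent luminescence (CellTiter-Glo) then reported remaining viable cells.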
# hNpr1 antagonist = Natriuretic polypeptide receptor (hNpr1) antagonism - Primary qHTS; Atrial natriuretic peptide receptor 1 (Homo sapiens), P16066; HEK293 hNpr1 GloSensor cGMP, ANP-stimulated luminescence; Potency, µM (highest dose often 46.3 µM), without a hit: at the top dose activity change, negative = inhibition, most hits filed as inhibitors; actives 1.6% (n = 76,000); AID 1347048, 2019; calls by dose curve; note: % is set by controls: 0 for no effect and ±100 for the full control effect; nearly all actives have a fitted effect of over 60% in size
#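 Compound pre-incubated 30 min at room temperature on GloSensor-loaded HEK293 cells stably carrying hNpr1 and the pGS-40F cGMP biosensor. Stimulation uses hNppA at 0.1 nM final; luminescence is taken at baseline and 20 min post-agonist.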
# 3T3 cytotox = Cytotoxic Profiling in NIH 3T3 Cell Line of Diverse Libraries Using Quantitative High-Throughput Screening; AID 1345082, 2018; Potency, µM (highest dose often 96.7 µM), inactives show top-dose activity change, negative = cytotoxicity, most hits filed as inhibitors; NIH 3T3 viability, CellTiter-Glo ATP luminescence, 48-72 h; actives 4.3% (n = 94,000); note: % is set by controls: 0 for no effect and ±100 for the full control effect; nearly all actives have a fitted effect of over 55% in size
#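 NIH 3T3 cells at 400 cells/well received 23 nL of compound by pintool and were incubated 48 or 72 h at 37 °C. Viability was read as ATP-coupled CellTiter-Glo luminescence.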
# FLuc inh = Firefly luciferase inhibition profiling of diverse chemical library using quantitative high-throughput screening; Potency, µM (titrated, usually from 115 µM), hits mostly inhibitors; purified P. pyralis luciferase, luminescence, biochemical; actives 2.5% (n = 76,000); Luciferin 4-monooxygenase (Photinus pyralis), P08659; note: % is set by controls: 0 for no effect and ±100 for the full control effect; nearly all actives have a fitted effect of over 65% in size
# Target sequence (P08659 whole entry, looked up): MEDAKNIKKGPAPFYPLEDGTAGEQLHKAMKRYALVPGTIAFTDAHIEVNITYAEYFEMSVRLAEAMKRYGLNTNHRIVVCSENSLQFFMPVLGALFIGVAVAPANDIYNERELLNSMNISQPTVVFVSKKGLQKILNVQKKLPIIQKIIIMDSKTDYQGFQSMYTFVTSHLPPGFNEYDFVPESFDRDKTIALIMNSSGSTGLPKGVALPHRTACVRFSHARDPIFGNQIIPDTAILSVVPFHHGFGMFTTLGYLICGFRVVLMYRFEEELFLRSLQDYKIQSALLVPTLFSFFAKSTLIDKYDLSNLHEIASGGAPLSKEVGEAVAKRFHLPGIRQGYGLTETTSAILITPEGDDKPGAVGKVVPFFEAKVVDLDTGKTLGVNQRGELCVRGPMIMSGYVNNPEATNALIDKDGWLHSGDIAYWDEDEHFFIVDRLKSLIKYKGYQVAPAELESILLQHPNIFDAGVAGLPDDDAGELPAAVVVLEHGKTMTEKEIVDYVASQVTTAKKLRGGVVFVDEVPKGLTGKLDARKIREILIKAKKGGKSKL
#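 FLuc 10nM, D-luciferin 10uM, ATP 10uM, Mg acetate 10mM, Tris acetate pH 7.5, Tween/BSA; cpd qHTS; enzyme added last; CCD luminescence.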
# NPR1 antag cnf = Natriuretic polypeptide receptor (hNpr1) antagonism - Confirmation; shares compounds with hNpr1 antagonist; HEK293 hNpr1 cGMP GloSensor luminescence, ANP-stimulated; Potency, µM (highest dose often 57.6 µM), for the others: at the highest dose activity change, negative = inhibition, most hits filed as inhibitors; actives 76% (n = 1,400); AID 1347044, 2019; calls by dose curve; note: nearly all actives have a fitted effect of over 70% in size
# Npr2 selectivity = Natriuretic polypeptide receptor (hNpr2) antagonism - Subtype selectivity assay; Potency, µM (doses to about 57.6 µM), without a hit: at the highest dose activity change, negative = inhibition, actives largely listed as inhibitors; shares compounds with hNpr1 antagonist; actives 67% (n = 1,400); HEK293 hNpr2 GloSensor cGMP luminescence, CNP-stimulated; calls by dose curve; note: nearly all actives have a fitted effect of over 70% in size
# FLuc counter = Natriuretic polypeptide receptor (hNpr1) antagonism - Confirmation firefly luciferase (FLuc) inhibition counterscreen; purified FLuc enzyme, luminescence, Km substrate; actives 0.7% (n = 1,400); shares compounds with hNpr1 antagonist; Potency, µM (highest dose often 57.6 µM), for inactives: at the highest dose activity change, negative = inhibition, actives largely listed as inhibitors; AID 1347047, 2019; note: 0% is about no effect
# GloSensor cGMP = Natriuretic polypeptide receptor (hNpr1) antagonism - Counterscreen GloSensor control cell line; shares compounds with hNpr1 antagonist; AID 1347051, 2019; HEK293 GloSensor cGMP, SNP-stimulated, luminescence; actives 69% (n = 1,400); Potency, µM (titrated, usually from 57.6 µM), for inactives: at the highest dose activity change, negative = inhibition, most hits filed as inhibitors; calls by dose curve; note: % is set by controls: 0 for no effect and ±100 for the full control effect; nearly all actives have a fitted effect of over 70% in size
# * = called active by the depositor; i = inactive; ? = inconclusive; · = no result shown; [ ] = another dose, or the depositor's remark. Unless noted, calls come from the whole dose curve; as a rule, active = well fitted curve in the direction sought with a large enough effect; inconclusive = small, poorly fitted or top-dose-only effect, or another doubt; inactive = no such curve, though single readings can be large; an effect the other way counts as inactive or inconclusive. Potency is the fitted concentration of half-maximal effect.
SMILES,GPT2 inh,HEK293 tox,hNpr1 antagonist,3T3 cytotox,FLuc inh,NPR1 antag cnf,Npr2 selectivity,FLuc counter,GloSensor cGMP
COc1ccccc1CC(=O)N1CCN(C(=O)c2nnn3c2COC(c2ccc(C)cc2)C3)CC1 (stereo unspecified),-3%,?,10µM*,-33%,i,19µM*,19µM*,2%,15µM*
Cc1csc(NC(=O)[C@@H]2C[C@H](c3ccc(F)cc3)N(Cc3ccccc3Cl)C2)n1,-2%[88.5 µM],?,?,?,i,·,·,·,·
CCN1c2cc(C(=O)Nc3ccc(OC)c(F)c3)ccc2C(=O)N2CCCCCC21 (stereo unspecified),i,?,-19%,?,i,·,·,·,·
Cc1cnccc1CN(C)C(=O)c1cc(COc2ccc(-n3cncn3)cc2)on1,2%,?,7.1µM*,?,i,5.4µM*,9.7µM*,0%,5.4µM*
CCOc1cccc(CN2CC(Oc3ccc(-c4noc(COC)n4)cc3)C2)c1,i,?,?,?,i,·,·,·,·
COc1ccc(C(=O)Nc2ccc3c(c2)CN(Cc2ccc(F)cc2)C(=O)C(C)O3)c(OC)c1 (stereo unspecified),i,32µM*,?,?,i,24µM*,?,2%,24µM*
CC(=O)Nc1cc(C2CC2)nn1-c1ccccc1,i,3%[172 µM],·,-13%[138 µM],·,·,·,·,·
CC(=O)NC1(C)CCCN(Cc2ccc(Oc3ccccc3)cc2)C1 (stereo unspecified),-4%[88.5 µM],?,1%[70.6 µM],?,?,·,·,·,·
COc1ccc(C2Cn3nnc(-c4nc(C5CC5)no4)c3CO2)cc1 (stereo unspecified),i,-11%,?,-34%,i,?,-22%,2%,-17%
O=C(c1ccccc1)N1CCC2(CC1)N=C(c1cccc(Br)c1)NO2,i,?,-11%,?,i,·,·,·,·
COCc1nc(-c2ccc(OC3CN(C(=O)NCc4ccc(OC)cc4)C3)cc2)no1,i,-32%,?,?,i,24µM*,?,-2%,19µM*
CC1(NC(=O)C2CC2)CN(c2ccc(Oc3ccccc3)cc2)C1,i,?,20µM*,-28%[138 µM],i,18µM*,22µM*,-1%[86.2 µM],16µM*
O=C(c1ccc(F)c(F)c1)N1CCC(n2cc(-c3nc(-c4ccccc4)no3)nn2)CC1,3%,?,11µM*,?,i,24µM*,24µM*,-22%,22µM*
COc1ccc(-c2cc(C[C@@H]3C[C@H](NCc4ccncc4)C3(C)C)no2)cc1,2%[88.5 µM],?,22µM*,?,i,20µM*,28µM*,-2%[86.2 µM],20µM*
C[C@H]1CCCN1C(=O)c1nnc(COc2ccc3cccnc3c2)n1-c1cccnc1,-4%[88.5 µM],-16%[172 µM],5%[70.6 µM],?,i,·,·,·,·

# High-throughput results (PubChem BioAssay)
